PubChem BioAssay (NCATS)
Results filed as inconclusive are left out. A call without a number means that no potency is given here. The source made the active and inactive calls. Calls come from the whole dose curve; as a rule, active = well fitted curve in the direction sought with a large enough effect; inconclusive = small, poorly fitted or top-dose-only effect, or another doubt; inactive = no such curve, though single readings can be large; an effect the other way counts as inactive or inconclusive.

target: Cytochrome P450 3A4 (Homo sapiens) (UniProt P08684); assay: qHTS Assay for Inhibitors and Substrates of Cytochrome P450 3A4 (AID 884); conditions: recombinant CYP3A4, Luciferin-PPXE luminescence; series mostly up to 57.1 µM; note: nearly all actives have a fitted effect of over 50% in size
Procedure, shortened: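 Luminescent readout of luciferin produced by CYP3A4 (20 nM) dealkylation of Luciferin-PPXE, 25 uM (its KM). NADPH-driven reaction ran 60 min at RT after 10 min compound preincubation; data scaled to 57 uM ketoconazole as 100% inhibition.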

Sequence of Cytochrome P450 3A4 (Homo sapiens) (P08684 whole entry, looked up): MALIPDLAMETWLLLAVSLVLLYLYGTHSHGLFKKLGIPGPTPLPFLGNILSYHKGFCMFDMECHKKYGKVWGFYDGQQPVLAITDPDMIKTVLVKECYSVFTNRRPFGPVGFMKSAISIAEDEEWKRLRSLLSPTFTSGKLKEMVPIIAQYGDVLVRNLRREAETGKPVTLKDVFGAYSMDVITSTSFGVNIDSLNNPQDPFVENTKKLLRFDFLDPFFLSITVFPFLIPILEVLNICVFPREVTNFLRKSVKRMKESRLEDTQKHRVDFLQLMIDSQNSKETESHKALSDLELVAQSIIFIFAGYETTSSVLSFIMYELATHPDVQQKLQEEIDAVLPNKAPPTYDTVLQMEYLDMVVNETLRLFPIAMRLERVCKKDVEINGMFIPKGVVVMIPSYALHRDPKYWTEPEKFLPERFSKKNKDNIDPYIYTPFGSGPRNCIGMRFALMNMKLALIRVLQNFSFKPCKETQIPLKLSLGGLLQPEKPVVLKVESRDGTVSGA

| Structure (SMILES) | Potency |
| --- | --- |
| COc1c(Cl)ccc(Cl)c1C(=O)O | inactive |
| O=c1c(-c2ccc(O[C@@H]3O[C@H](CO)[C@@H](O)[C@H](O)[C@H]3O)cc2)coc2cc(O)cc(O)c12 | inactive |
| Nc1ncnc2c1ncn2C1CC(O)C(CO)O1 (stereo unspecified) | inactive |

target: Cytochrome P450 3A4 (Homo sapiens) (UniProt P08684); assay: qHTS Assay for Activators of Cytochrome P450 3A4 (AID 885); conditions: recombinant CYP3A4, Luciferin-PPXE luminescence, 60 min; series mostly up to 57.1 µM; note: nearly all actives have a fitted effect of over 65% in size; note: potency is the fitted concentration of half-maximal effect
Procedure, shortened: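 Using 20nM recombinant human CYP3A4 in potassium phosphate (200mM), substrate Luciferin-PPXE at 25uM, luminescent luciferin detection followed a 60-min RT NADPH reaction; data scaled to 57 uM ketoconazole.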

| Structure (SMILES) | Potency |
| --- | --- |
| COC(=O)CC1C(C)(C)C(OC(C)=O)[C@@]2(O)C=C3C4CC(=O)OC(c5ccoc5)[C@]4(C)CCC3[C@@]1(C)C2=O (stereo partly specified) | inactive |
| CC1(C)C(=O)CC[C@@]2(C)C1CC(O)[C@@]1(C)C3=CC(=O)OC(c4ccoc4)[C@]3(C)CCC21 (stereo partly specified) | inactive |
| COc1cc(OC)c2c(=O)c(OC)c(-c3ccc(OC)c(OC)c3)oc2c1 | inactive |
| COC(=O)CC1C(C)(C)C(=O)C2CC3=C4CC(=O)OC(c5ccoc5)[C@]4(C)CCC3[C@@]1(C)C2=O (stereo partly specified) | inactive |
| CC(=O)OC1CC2C(C)(C)C(O)CC(O)[C@@]2(C)C2CC[C@@]3(C)C(=CC(=O)OC3c3ccoc3)[C@]12C (stereo partly specified) | inactive |
| COC(=O)CC1C(C)(C)C(O)C2CC3=C4C=C(OC)OC(c5ccoc5)[C@]4(C)CCC3[C@@]1(C)C2=O (stereo partly specified) | inactive |
| COc1ccc2c(c1)OCC(Cc1ccc(OC)c(O)c1)C2=O (stereo unspecified) | inactive |
| CCN(CC)Cc1ccc(Nc2ccnc3cc(Cl)ccc23)cc1O | 7.94 µM (active) |
| CCCCCC(=O)Cc1cc(O)cc(O)c1C(=O)Oc1cc(CC(=O)CCCCC)c(C(=O)O)c(OC)c1 | inactive |
| COC(=O)CC1C(C)(C)C(OC(C)=O)C2CC3C4CC(=O)OC(c5ccoc5)[C@]4(C)CCC3[C@@]1(C)C2=O (stereo partly specified) | inactive |
| C=C[C@](C)(O)CCC1C(=C)CCC2[C@@](C)(CO)CCC[C@@]12C (stereo partly specified) | inactive |
| COc1cccc2c1CCC1CC(=O)CC[C@@]21C (stereo partly specified) | inactive |
| CNc1ccccc1C(=O)N1CCc2c([nH]c3ccccc23)C1=O | inactive |
| C/C=C(\C)C(=O)OC1[C@@H]2C=C3C4CC(=O)OC(c5ccoc5)[C@]4(C)CCC3[C@@](C)(C2=O)C(C(O)C(=O)OC)C1(C)C (stereo partly specified) | inactive |
| COc1ccc2c(c1)OCC(Cc1ccc(OC)c(OC)c1)C2O (stereo unspecified) | inactive |
| Cc1ccc2c(c1)CC[C@H]1CC(=O)CC[C@@]21C | inactive |
| O=c1cc(-c2cccc(O)c2)oc2ccc(O)cc12 | inactive |
| COC1(C)CCC2OC2(C)CCC2C1CC2(C)C (stereo unspecified) | inactive |
| C=C1C2CC[C@@]3(C)C(c4ccoc4)OC(=O)C[C@@]13OC1CC(=O)C(C)(C)C(CC(=O)OC)[C@]12C (stereo partly specified) | inactive |
| COc1cc2c(cc1OC)Cc1cc(OC)c(OC)cc1Cc1cc(OC)c(OC)cc1C2 | inactive |
| CC(C)/C(O)=C1/C(=O)OC(c2ccoc2)[C@@]2(C)C(O)C(O)[C@@]34OC5(C)OC67CC(C)(C(O)[C@@]6(O)C(O)[C@@]3(O5)C12)C(CC(=O)O)[C@@]74C (stereo partly specified) | inactive |
| CC[C@H](C)[C@H](NC(=O)OCC1c2ccccc2-c2ccccc21)C(=O)O | inactive |
| C=C1C2CC[C@@]3(C)C(c4ccoc4)OC(=O)C[C@@]13OC1CC(=O)C(C)(C)C(C(O)C(=O)OC)[C@]12C (stereo partly specified) | inactive |
